Assay outcomes deposited in PubChem by National Center for Advancing Translational Sciences (NCATS).
An excerpt weighted towards active compounds, which were near 3% of everything screened.
IMPase cell inh: qHTS Assay for Identifying the Cell-Membrane Permeable IMPase Inhibitors | Inositol monophosphatase 1 (Rattus norvegicus), P97697 | CHO-M1 cells, IP1 accumulation, HTRF TR-FRET ratio | inhibition (IP1 accumulation), % at 46.1 µM | 120,000 tested, under 10 active; active = well fitted curve in the direction sought with a large enough effect in the signal ratio, not every such curve was filed as active; inconclusive = small, poorly fitted or top-dose-only effect, or a change in a side signal; inactive = no such curve, though single readings can be large or run the other way; the % refers to the signal ratio;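 also: cells stimulated with carbachol in lithium chloride buffer; higher means more IMPase inhibition seen as more IP1 and lower FRET ratio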
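CHO-M1 cells (CHO stably expressing M1 receptor), compound up to 46 uM final, stimulated with carbachol (50 uM as added) in buffer with 50mM LiCl, pH 7.4, 30 min at 37C. Cytosolic IP1 read by TR-FRET; AC50 from Hill fits.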
PNC inhibitor: High Content Assay for Compounds that inhibit the Assembly of the Perinucleolar Compartment | activity change (PNC), negative = inhibition, % at 10 µM | AID 2417, 2010 | actives 3.1% (n = 140,000) | PC3M PTB-GFP, PNC prevalence imaging, 16 h; stronger effect = lower value;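 active = readout at or below -70, meaning at least 70% loss of cells showing the perinucleolar compartment, a nuclear body marking cancer cells; inconclusive = readout between -30 and a set limit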
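Read-out is percentage of cells bearing a perinucleolar compartment, from automated 20x imaging of fixed, Hoechst-stained PC3M PTB-GFP cells. Cells were seeded 4 h, then exposed 16 h to compound (23 nl of library stock) in duplicate plates.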
ALOX12 inhib: qHTS Assay for Inhibitors of 12-hLO (12-human lipoxygenase). Polyunsaturated fatty acid lipoxygenase ALOX12 (Homo sapiens), P18054. purified 12-hLO, xylenol orange hydroperoxide absorbance. Potency, µM (highest dose often 57.1 µM), usual class: inhibitors. actives 0.12% (n = 150,000). AID 1452, 2008; also: nearly all actives have a fitted effect of over 55% in size
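Hydroperoxide formation by human 12-lipoxygenase from 40 uM arachidonic acid was followed colorimetrically via ferric-xylenol orange complex, using the 573/405 nm absorbance ratio. Enzyme concentration was 150 nM, with 30 min reaction at room temperature.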
ALOX15B inhib: qHTS Assay for Inhibitors of 15-hLO-2 (15-human lipoxygenase 2). Polyunsaturated fatty acid lipoxygenase ALOX15B (Homo sapiens), O15296. purified 15hLO-2, xylenol orange hydroperoxide absorbance. Potency, µM (highest dose often 57.1 µM), hits mostly inhibitors. actives 0.56% (n = 110,000); also: nearly all actives have a fitted effect of over 60% in size
Target sequence (O15296 whole entry, looked up): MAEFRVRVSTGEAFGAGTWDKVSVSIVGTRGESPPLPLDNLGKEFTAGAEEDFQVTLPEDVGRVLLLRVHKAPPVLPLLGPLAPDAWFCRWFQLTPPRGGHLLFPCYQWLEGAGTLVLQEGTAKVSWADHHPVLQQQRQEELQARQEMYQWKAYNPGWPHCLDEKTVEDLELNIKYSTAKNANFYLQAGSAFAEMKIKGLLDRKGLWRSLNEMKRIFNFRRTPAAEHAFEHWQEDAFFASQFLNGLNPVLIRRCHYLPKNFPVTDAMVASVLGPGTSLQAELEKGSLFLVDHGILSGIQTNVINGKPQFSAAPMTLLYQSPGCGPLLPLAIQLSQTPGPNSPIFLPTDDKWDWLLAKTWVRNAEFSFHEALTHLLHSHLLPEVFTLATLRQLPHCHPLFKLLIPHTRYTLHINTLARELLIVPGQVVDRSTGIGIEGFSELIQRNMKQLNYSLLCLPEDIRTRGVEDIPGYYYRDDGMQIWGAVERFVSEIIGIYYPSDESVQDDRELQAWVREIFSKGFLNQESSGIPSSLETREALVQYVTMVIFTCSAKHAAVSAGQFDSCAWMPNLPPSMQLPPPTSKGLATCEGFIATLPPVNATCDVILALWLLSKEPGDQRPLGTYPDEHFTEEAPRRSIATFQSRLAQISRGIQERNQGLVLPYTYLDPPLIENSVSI
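Enzyme 50 nM, AA 45 uM, 25 mM Hepes pH 7.5 + 0.01% Triton X-100; cpd preinc 15 min RT, rxn 90 min RT; stop/detect with 200 uM XO + 300 uM Fe(II) in 50 mM H2SO4, 30 min; A573/A405.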
Numbers stand for hits; . = inactive; ? = inconclusive; / = no result given; [ ] = dose if it differs, or a comment. Unless noted, calls follow the shape of the dose curve; as a rule, active = well fitted curve in the direction sought with a large enough effect; inconclusive = small, poorly fitted or top-dose-only effect, or another doubt; inactive = no such curve, though single readings can be large; an effect the other way counts as inactive or inconclusive.

SMILES | IMPase cell inh | PNC inhibitor | ALOX12 inhib | ALOX15B inhib
O=c1c(-c2ccc3c(c2)OCCO3)coc2cc(O)cc(O)c12 | . | . | ? | .
CC(C)[C@@H](CC(=O)N[C@@H]1CCNC[C@H]1C(=O)N[C@H](CC(=O)N[C@@H](CCC(=O)O)CC(=O)O)Cc1c[nH]c2ccccc12)NC(=O)C[C@H](Cc1c[nH]c2ccccc12)NC(=O)[C@@H]1CNCC[C@H]1N | / | / | . | /
O=C(NC1CCCCC1)N1CCN(c2ncccn2)CC1 | . | -83.4 | . | .
O=C1C=C(c2ccccc2)OC(=O)C1C(=O)c1ccccc1 (configuration not stated) | . | -100.0 | . | /
COc1ccc(OC)c(C2C3CN(C(C)C)CC=C3C(C#N)=C(N)C2(C#N)C#N)c1 (configuration not stated) | . | . | . | .
CC1(C)CC23C(=O)CCC(O)C2(C)CCC13 (configuration not stated) | / | / | . | .
Cc1sc(NC(=O)Cc2ccc3c(c2)OCO3)nc1-c1ccc2c(c1)CCN2C(=O)c1cccc(F)c1 | . | -119 | . | /
Cc1ccc(-c2cc(C(=O)O)n[nH]2)o1 | . | . | . | .
CN1CC=C2C(C#N)=C(N)C(C#N)(C#N)[C@H](c3ccoc3)[C@H]2C1 | . | -80.9 | . | .
O=C1c2ccccc2NC2(CCCC2)N1O | . | -107.7 | . | .
Cc1cccn2c(=O)c3cc(C#N)c(=O)n(CC4CCCO4)c3nc12 (configuration not stated) | . | . | . | ?
CN(Cc1cccs1)CC(O)COCc1ccco1 (configuration not stated) | . | . | . | .
c1ccc([C@H](c2cccc3c2ccc2ccccc23)[C@H](c2ccccc2)c2cccc3c2ccc2ccccc23)cc1 | / | / | .[11.4 µM] | .[11.4 µM]
CCOC(=O)c1c(Nc2ccccc2N)cc(C)nc1C | . | -107 | . | .
Cn1cc(-c2nnc(-c3ccccc3)o2)c2ccccc21 | . | . | . | .
Cc1ccc(N2C(=O)C3C4C=CC(CNC(=S)Nc5cccc(Cl)c5)(O4)C3C2=O)cc1 (configuration not stated) | / | . | . | /
C[C@@H]1CCCC(CC(=O)O)(CC(=O)O)C1 | / | / | .[11.4 µM] | .[11.4 µM]
CCCCc1nc2c(c3c1C[C@H](C)OC3)CN(S(=O)(=O)CCCC)CC2 | / | / | .[11.4 µM] | /
COc1cc(/C=C/C(=O)OCC(=O)N2CCN(C(=O)c3ccco3)CC2)ccc1O | / | . | . | /
Cc1ccc(S(=O)(=O)/N=C2\CN(C)C(=O)N2C)cc1 | / | -113.4 | . | /
O=C(CN1C(=O)C2C3C=CC(C3)C2C1=O)Nc1nc2ccccc2[nH]1 (configuration not stated) | . | ? | . | .
O=C(Nc1cccs1)Nc1ccccc1Cl | . | -82.3 | ? | ?
COc1ccc(C2C(C(=O)Nc3cccnc3)=C(C)Nc3nc(-c4cccs4)nn32)cc1OC (configuration not stated) | . | -108.4 | . | .
C[C@H]1[C@H]2CC[C@H]3C4CC=C5C[C@@H](N(C)C)CC[C@]5(C)C4CC[C@]23CN1C (some centres not stated) | . | / | . | .
O=C(Nc1ccc(NC(=O)C2CC2)nc1)c1cccs1 | . | -107 | . | .
SMILES | IMPase cell inh | PNC inhibitor | ALOX12 inhib | ALOX15B inhib
O=C(CNC(=O)c1ccco1)OCc1ccc(Cl)cc1 | ? | -80.9 | . | .
O=C(c1ccc(-n2c(=O)c(=O)[nH]c3ccccc32)cc1)N1CCCN(Cc2ccccc2)CC1 | / | / | . | /
Cn1c(SCC(=O)N2c3ccccc3Sc3ccc(Cl)cc32)nnc1-c1ccco1 | . | . | . | /
NCCC[C@@H](CC(=O)N[C@@H]1CCCC[C@H]1C(=O)N[C@H](CC(=O)N[C@@H](CCC(=O)O)CC(=O)O)Cc1c[nH]c2ccccc12)NC(=O)C[C@H](CO)NC(=O)[C@@H]1CNCC[C@H]1N | / | / | . | /
COc1ccc(NC(=O)c2cc3c(Cl)nc4ccccc4c3s2)cc1OC | / | -87.6 | . | /
CCCN1CN(Cc2ccccc2)CNC1=S | . | ? | . | /
CC(C)(C)OC(=O)N/N=C/c1c[nH]c2ccccc12 | / | -109.0 | . | /
COc1ccccc1COCC(O)CN(Cc1ccco1)Cc1ccccc1O (configuration not stated) | / | -116 | . | /
O=c1c2ccccc2c2ccccc2c(=O)n1Cc1cccnc1 | . | . | . | .
OC(CNCC(c1ccco1)N1CCCCC1)c1ccccc1 (configuration not stated) | . | -127 | . | .
O=c1c2ccccc2nc(/C=C/c2ccc([N+](=O)[O-])o2)n1CCCO | . | -88.6 | . | .
